Measured values taken from PubChem BioAssay AID1159580 (chemical genetic matrix, 2015).
Among all 5,500 compounds or so, about 2,000 (36%) were called active. Not shown: some 18% with an inconclusive outcome. No stated cut-off is given here; in the data, active means normalized growth mostly below about 0.91 (no sharp cut-off); inconclusive means no clear call, values can overlap the other calls; inactive means mostly above about 0.92. This is one part of the list.

Assay: chemical genetic growth profiling, strain panel (AID 1159580);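 further: tested at 20 µM; growth read once vehicle control cultures reached saturation at 30 °C; 1 = growth at the plate median or of vehicle wells; lower values mean less growth of the strain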
Conditions: S. cerevisiae deletion strains, growth OD

Measured: normalized growth

O=C1OC(CN2CCOCC2)CN1/N=C\c1ccc([N+](=O)[O-])o1 (stereo not drawn)
inactive: locus YHR030C, strain SLT2, hits give low values 0.93 | locus YHR079C, strain IRE1, hits give low values 0.948 | locus YJL095W, strain BCK1, hits give low values 0.952 | locus YJR066W, strain TOR1, hits give low values 0.844 | locus YLR113W, strain HOG1, hits give low values 1.03 | locus YNL183C, strain NPR1, hits give low values 0.856 | locus YOR231W, strain MKK1, hits give low values 0.931 | locus YPL256C, strain CLN2, hits give low values 0.961
